Data from the OligoGym collection.

Biological target: MCM6
Experiment: pooled miR-30 sensor sort-seq; sequence = guide strand
Details: shRNA
Note: reference of the scale not given here.

Sequence	sensor-assay potency score (higher = more potent)
TTTGGTTCCAACTTCACTGGGA	1.01
TAGATTTTTATCTTGACTCATC	-0.898
TTACACATGAAAACAAAGGTAT	-0.0386
TAAAGTCACACTTGTCACCAGC	-0.442
TATCTCTGATTCGATTTCCTTC	-0.514
ATATCTTCTGATATCATCGAGG	-0.536
TACAACACACACCATTATCAGC	-1.14
TTGATTTATGTCTTCATTGTAG	-0.457
TTGATCTAGATTGACATCAGGT	0.643
ATGAATAGCAACTTGATCCCGC	0.187
TTGATTTATTCAGTAACCGGAA	-0.345

Biological target: MED17
Experiment: as above
Details: shRNA

Sequence	sensor-assay potency score (higher = more potent)
TTCTGTAGCTCAGATCTCCGAG	0.121
TTTTATTCCACTGAACTTCTTT	0.579
TTTATGAAACTCTCTAATCAGT	-0.898
TACACTAGGTGTCTCAACTGGT	0.232
TTTACATAAGAGAACATTCTGT	-0.192
TCTATGTACAACTCGAATCTGC	-0.242
TTATCTTGTAAAACATCACTTT	-0.0835
TATCTTTTTATCCAGATCGAGA	-1.18
TATTATTTTACATCTTGTCATA	-1.34
TTCAGGTATCTTTTTATCCAGA	-0.5
TATTACTGCACAGTCATCTTAC	-0.307
TTGCTGAACTGCATGTACCTGG	0.418
